Sampled rows, rich in hits. Any-hit rate of the full collection: about 7.3%.
Rab9 prom act: qHTS Assay for Rab9 Promoter Activators | Huh7 Rab9 promoter-luciferase reporter, luminescence, 24 h | Potency, µM (highest dose often 9.22 µM), for inactives: at the top dose activation, negative = inhibition, most hits filed as activators | 320,000 tested, 2.8% active; also: % of control where 0% means no effect; nearly all actives have a fitted effect of over 60% in size
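Luminescence read-out: Huh7 cells stably expressing Rab9-luciferase, treated 24 h with compound at 37 °C, then lysed with luciferase reagent for 10 min at ambient before reading.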
Luc counter: Counterscreen for Luciferase (Kinase-Glo TM) Inhibition | Luciferin 4-monooxygenase (Photuris pensylvanica), Q27757 | Kinase-Glo luciferase, ATP luminescence, 8 min | Potency, µM (titrated, usually from 38.3 µM), inactives show at the highest dose activity change, negative = inhibition, hits mostly inhibitors | 200,000 tested, 0.28% active | AID 1379, 2008; also: % is scaled to controls: 0 for no effect and ±100 for the full control effect; nearly all actives have a fitted effect of over 60% in size
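Luminescence was the read-out, taken after 8-minute incubation at ambient temperature. Luciferase turned over luciferin with 10 uM ATP in imidazole pH 7.2 buffer containing KCl, MgCl2, Tween 20 and BSA.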
FLuc modulator: qHTS profiling assay for firefly luciferase inhibitor/activator using purifed enzyme and Km concentrations of substrates (counterscreen for miR-21 project); purified FLuc, Km substrates, luminescence inhibition; 360,000 tested, 6.9% active; Potency, µM (titrated, usually from 57.5 µM), without a hit: at the top dose activity change, negative = inhibition, hits mostly inhibitors; Luciferin 4-monooxygenase (Photinus pyralis), P08659;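 also: plate controls were vehicle for no effect and reference inhibitor for full effect; nearly all actives have a fitted effect of over 55% in size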
Target sequence (P08659 whole entry, looked up): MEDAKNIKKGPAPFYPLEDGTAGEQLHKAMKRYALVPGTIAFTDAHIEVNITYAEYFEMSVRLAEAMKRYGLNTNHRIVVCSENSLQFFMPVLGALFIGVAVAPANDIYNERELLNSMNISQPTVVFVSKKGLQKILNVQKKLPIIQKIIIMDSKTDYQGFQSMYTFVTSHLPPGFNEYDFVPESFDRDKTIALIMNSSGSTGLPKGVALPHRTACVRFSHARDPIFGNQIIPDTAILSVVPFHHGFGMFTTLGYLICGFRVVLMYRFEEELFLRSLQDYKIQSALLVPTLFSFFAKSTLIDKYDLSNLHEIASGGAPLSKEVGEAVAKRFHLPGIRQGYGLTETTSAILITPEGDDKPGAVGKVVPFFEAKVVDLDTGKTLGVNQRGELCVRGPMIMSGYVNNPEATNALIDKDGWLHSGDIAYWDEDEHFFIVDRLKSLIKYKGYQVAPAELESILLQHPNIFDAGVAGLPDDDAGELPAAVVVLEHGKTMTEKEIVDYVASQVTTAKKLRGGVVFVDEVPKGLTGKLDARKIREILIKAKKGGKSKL
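Biochemical qHTS of compounds, final roughly 60 µM downward over six points, against 10 nM purified firefly luciferase using Km concentrations of substrates (10 uM D-luciferin, 10 uM ATP) in Tris acetate pH 7.5 buffer; luminescence output.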
NPC1 promoter act: qHTS Assay for NPC1 Promoter Activators. 320,000 tested, 2.4% active. Potency, µM (titrated, usually from 9.22 µM), for the others: top-dose activation, usual class: activators. AID 485313, 2010. Huh7 NPC1 promoter luciferase reporter, 24 h; also: % of control where 0% means no effect; nearly all actives have a fitted effect of over 60% in size
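Quantitative HTS used a cell-based reporter: Huh7 cells stably bearing the NPC1 promoter upstream of luciferase were treated with compounds for 24 h, and promoter activation was read as luminescence.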
ELG1 genotoxic: qHTS screen for small molecules that induce genotoxicity in human embryonic kidney (HEK293T) cells expressing luciferase-tagged ELG1; AID 504466, 2011; 330,000 tested, 1.3% active; Potency, µM (top dose mostly 46 µM), for the others: at the top dose activity change, positive = activation, most hits filed as activators; HEK293T ELG1-luciferase reporter, luminescence, 16 h; also: % of control where 0% means no effect; nearly all actives have a fitted effect of over 60% in size
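Screening used a luciferase reporter fused to human ELG1 in HEK293T cells. Luminescence was read on a CCD plate imager after 16 hr exposure and 30 min ONE-Glo incubation.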
SMN2 splice enh: qHTS Assay for Enhancers of SMN2 Splice Variant Expression | HEK293 SMN2-luciferase splicing reporter, luminescence, 30-36 h | Potency, µM (titrated, usually from 46.1 µM), for the others: at the top dose activity change, positive = activation, hits mostly activators | 210,000 tested, 2.8% active; also: % of control where 0% means no effect; nearly all actives have a fitted effect of over 55% in size
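qHTS luciferase splicing reporter: luminescence rises when SMN2 exon 7 is included in transfected HEK293 cells. Compound exposure lasted 30-36 h at 37C, with 4.5 mM final sodium butyrate as control, followed by a ONE-Glo read.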
* = called active by the depositor; ? = inconclusive; . = no result given; [ ] = dose if it differs, or a comment. Calls follow the shape of the dose curve; as a rule, active = well fitted curve in the direction sought with a large enough effect; inconclusive = small, poorly fitted or top-dose-only effect, or another doubt; inactive = no such curve, though single readings can be large; an effect the other way counts as inactive or inconclusive. Potency is read from the fitted curve at half-maximal effect.

SMILES	Rab9 prom act	Luc counter	FLuc modulator	NPC1 promoter act	ELG1 genotoxic	SMN2 splice enh
Cc1cccc(N2CCN(C(=O)C3CCN(S(=O)(=O)Cc4ccccc4)CC3)CC2)c1C	.	.	0%	.	.	.
COCCCN=Cc1c(C)[nH]n(-c2ccc(Br)c(C)c2)c1=O	0.5µM*	-5%	1.3µM*	1.4µM*	?	2.8µM*
COc1cccc(/C=N/Nc2nnc(C)n2N)c1O	8%	.	-13%	9%	-4%	.
CCCN1CCN(c2ncnc3sc(C(=O)Nc4c(C)cc(C)cc4C)c(C)c23)CC1	.	.	2%	.	.	.
COc1cc2c(cc1OC)/C(=C/c1ccc(Cl)cc1)C(=O)OC2	-5%	2%	4%	-5%	3%	-17%
O=C(Nc1ccccc1)c1cnc2n(c1=O)CCS2	?	-3%	?	25%	15%	?
O=C1/C(=C\c2ccccc2)SC(=S)N1CCC(=O)N1CCCCC1CCO (stereo not drawn)	0%	.	17µM*	-8%	-5%	.
Cc1cc(OCCn2cnc3ccccc3c2=O)ccc1[N+](=O)[O-]	3%	-3%	0%	1%	10%	-19%
O=C(Nc1ccc(Cl)c(S(=O)(=O)N2CCOCC2)c1)c1ccc2c(c1)OCCO2	4%	0%	27µM*	-1%	-17%	-53%
Cc1ccc(C2=NC(c3ccccc3)=Nc3ccc(Cl)cc3N2)cc1	.	.	11µM*	.	.	-5%
C[C@@H](SCc1ccccc1)C(=O)O	.	0%[7.66 µM]	.	.	.	-6%[9.22 µM]
CCOC(=O)CNC(=O)O[C@H]1C(=O)c2ccc(OC)cc2O[C@@H]1c1ccc2c(c1)OCO2	.	-4%	.	.	.	24%
O=C(CSc1nnc(SCc2ccc(Cl)cc2)s1)N1CCOCC1	0%	4%	15µM*	-15%	0%	-6%
Cc1ccc(-n2ncc(N(C)C)c(Cl)c2=O)cc1	1.1µM*	-16%	5.4µM*	0.4µM*	?	?
C(=N\Nc1cc(N2CCCCC2)ncn1)/c1ccco1	?	.	4.8µM*	?	?	.
COC(=O)COc1cccc(NC(=O)c2cc(OC)cc(OC)c2)c1	-4%	-11%	?	-3%	1%	-22%
Cc1cc(C)nc(N/N=C/c2ccccc2)n1	?	3%	-19%	-1%	3%	20%
N/C(=N\OC(=O)CC1CCCCC1)c1cccnc1	-2%	4%	13µM*	-3%	3%	-5%
O=C(OCc1nc2ccccc2s1)C1CCN(C2=NS(=O)(=O)c3ccccc32)CC1	?	-4%	11µM*	7%	?	18%
O[C@H](CN1CCN(c2cccc(Cl)c2)CC1)C(c1ccccc1)c1ccccc1	.	2%	.	.	.	.
COc1ccc(NC(=O)c2ccccc2C)cc1	3.2µM*	.	9.5µM*	1.4µM*	?	.
Cc1ccc(/C=N/N=C/c2ccc(C)s2)s1	2.2µM*	0%	0.67µM*	1.6µM*	3.7µM*	7.1µM*
Cn1nc(C(=O)OCC(=O)c2ccc(Br)cc2)c2ccccc2c1=O	1%	.	0%	1%	-1%	.
N#Cc1c(/N=C/c2cccs2)sc2c1CCC2	2µM*	?	1.5µM*	3.2µM*	7.1µM*	18µM*
CC(C)(C)c1ccc(-c2n[nH]c(=S)n2/N=C/c2ccncc2)cc1	25%	7%	11µM*	12%	2%	19%
SMILES	Rab9 prom act	Luc counter	FLuc modulator	NPC1 promoter act	ELG1 genotoxic	SMN2 splice enh
Cc1ccc(N2C(=O)CC(SCC(=O)Nc3ccc(S(N)(=O)=O)cc3)C2=O)cc1 (stereo not drawn)	?	.	27µM*	?	?	.
O=C(Nc1ccc2c(c1)OCO2)c1cccc2c1C(=O)N(Cc1cccnc1)C2	2%	-7%	15µM*	-3%	?	-4%
Cc1ccc(-c2cn3c(n2)sc2cc(C(=O)NCCC4=CCCCC4)ccc23)c(C)c1	.	.	-5%	.	.	.
Cc1ccc(C(C)C)c(OCC(=O)N2CCC(c3nc4ccccc4o3)CC2)c1	.	.	-3%	.	.	.
Cc1cc(C)c(NC(=O)COC(=O)CCn2c(C)csc2=O)c(C)c1	14%	.	5%	-3%	1%	.
O/C(=C\c1ccc2ccccc2n1)c1ccc(O)cc1O	2.2µM*	-19%	1.5µM*	1.1µM*	2.6µM*	8.9µM*
CCC(=O)Nc1ccc(C(=O)c2ccccc2)cc1	?	2%	?	12%	6%	6%
COCCNC(=O)CSc1nc(-c2ccc(F)cc2)[nH]c1-c1ccc(Cl)cc1	.	.	1%	.	.	22%
O=C(O)c1ccc2c(c1)C(=O)/C(=C\c1ccco1)C2=O	0%	-23%	9.5µM*	-1%	1%	3%
CC(C)(C)Nc1nc(-c2ccc3c(c2)CCN3C(=O)C2CC2)cs1	?	.	3µM*	1.8µM*	?	.
CC(=O)N1CCCc2cc(S(=O)(=O)N(C)CC(=O)Nc3ccc(C)cc3C)ccc21	.	.	-2%	.	.	.
N/C(CC(=O)Nc1ccc(F)c(Cl)c1)=N\OC(=O)c1cccs1	1%	.	0%	5%	-7%	.
CC(=O)c1ccc(NC(=S)NCCc2cccc(Cl)c2)cc1	2.8µM*	4%	-22%	?	?	13µM*
Cc1ccc(-c2cc(C(=O)N3CCN(c4ncccn4)CC3)c3cc(Br)ccc3n2)o1	-3%	-2%	4.8µM*	2%	-5%	-14%
Cc1nc(-c2ccc(NC(=O)C3CC3)cc2)cs1	2.8µM*	.	11µM*	2.5µM*	21µM*	.
Cc1ccc(SCC(=O)O/N=C(\N)c2cccnc2)cc1	0%	.	-17%	-4%	?	.
CCOC(=O)C1CCCN(C(=O)c2cc3cc4ccc(OC)cc4nc3o2)C1 (stereo not drawn)	24%	.	?	2%	0%	.
Cc1ccc(-c2csc(Cc3nc(-c4cc5ccccc5oc4=O)cs3)n2)cc1	-20%	-7%	1%	-16%	-3%	-72%
Cc1c(NC(=O)c2ccc(Br)o2)cccc1C(=O)O	2.5µM*	-4%	21µM*	?	?	?
Cc1ccc(CN(C(=O)COc2ccc(Cl)cc2Cl)C2CCS(=O)(=O)C2)o1 (stereo not drawn)	.	.	3%	.	.	-7%
Cc1ccc(C2c3cccn3CCN2S(=O)(=O)c2ccc([N+](=O)[O-])cc2)cc1 (stereo not drawn)	.	.	-5%	.	.	.
Cc1nnc(SCC(=O)Nc2nc(-c3ccc(F)cc3)cs2)[nH]c1=O	-1%	1%	17µM*	-5%	2%	1%
O=C(NCCN1CCOCC1)c1ccc(Cc2nc3ccccc3[nH]2)cc1	.	-5%	.	.	.	.

From PubChem BioAssay
